Values joined by “and” are separate entries in the source; they are usually repeats but may differ in a detail not shown here. Equal values may be shown once. In all, about 400,000 compounds went through this assay and about 3,700 (0.93%) were called active. About 3% were inconclusive and are not listed. The full list was thinned out, with actives kept by preference. Unmarked numbers belong to inactive results. Calls come from the whole dose curve; as a rule, active = well fitted inhibition curve with a large enough effect; inconclusive = small, poorly fitted or top-dose-only effect, or another doubt; inactive = no such curve, though single readings can be large or run the other way.
Target: Vitamin D3 receptor (Homo sapiens) (UniProt P11473)
Experiment: Inhibitors of the vitamin D receptor (VDR): qHTS
Conditions: VDR-SRC2-3 peptide fluorescence polarization, 2 h; max response, negative = inhibition: active compounds read low
Outline: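 After 23 nl compound addition and a short centrifugation, plates sat for 2 hours at ambient temperature; polarization of fluorescence then indicated loss of VDR binding to peptide SRC2-3.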
% is set by controls: 0 for no effect and ±100 for the full control effect; potency is the fitted concentration of half-maximal effect.

Sequence of Vitamin D3 receptor (Homo sapiens) (P11473 whole entry, looked up): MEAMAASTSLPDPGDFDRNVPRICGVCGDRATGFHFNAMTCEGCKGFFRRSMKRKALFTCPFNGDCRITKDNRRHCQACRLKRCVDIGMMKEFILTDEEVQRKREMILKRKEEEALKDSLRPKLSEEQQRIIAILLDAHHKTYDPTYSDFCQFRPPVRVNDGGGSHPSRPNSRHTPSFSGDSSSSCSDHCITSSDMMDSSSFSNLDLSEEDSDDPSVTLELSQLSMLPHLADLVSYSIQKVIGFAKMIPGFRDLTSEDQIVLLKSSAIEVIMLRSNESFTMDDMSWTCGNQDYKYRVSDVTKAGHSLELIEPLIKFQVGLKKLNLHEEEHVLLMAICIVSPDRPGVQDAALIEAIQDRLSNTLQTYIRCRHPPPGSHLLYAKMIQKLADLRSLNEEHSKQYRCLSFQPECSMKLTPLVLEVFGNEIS

| Compound | max response, negative = inhibition | Potency |
| --- | --- | --- |
| Fc1ccc(Nc2nnns2)cc1 | – | 79.4 µM (active) |
| COc1ccccc1Nc1nc(N)nc(N)c1S(=O)(=O)c1ccccc1 | 15.2% | – |
| CCCCC/C=C\C/C=C\CCCCCCCCCC(N)=O | -2.13% | – |
| Cc1c(S(=O)(=O)O)oc2c1C(=O)C(=O)c1c-2ccc2c1CCCC2(C)C | – | 8.91 µM (active) |
| CCc1ccc(NC(=O)CN2CCSc3ccc(S(=O)(=O)N4CCCC4)cc32)cc1 | 9.86% | – |
| O=C(CCN1CCN(C/C=C/c2ccccc2)CC1)Nc1ccccc1Cl | -1.78% | – |
| COCCn1c(=O)c(-c2cc(F)cc(F)c2)nc2cnc(N3CCNCC3)nc21 | -11.9% | – |
| CC(C)Oc1ccc(NC(=O)c2cc3ccccc3o2)cc1 | 10.8% | – |
| Nc1ccc2nc3c(=O)[nH]c(=S)[nH]c3nc2c1 | – | 79.4 µM (active) |
| CCOc1ccc(NC(=O)CN(Cc2ccccc2)S(=O)(=O)c2ccc(Cl)cc2)cc1 | 3.79% | – |
| CO/N=C(\C(=O)N[C@@H]1C(=O)N2C(C(=O)O)=C(COC(C)=O)CS[C@H]12)c1csc(N)n1 (stereo in doubt) | -16.4% and -7.75% and -25.8% | – |
| Cc1cc(C)cc(Oc2nc3c(C)cccn3c(=O)c2/C=C(\C#N)C(=O)NC2CCS(=O)(=O)C2)c1 (stereo not drawn) | – | 20 µM (active) |
| O=C(c1csnn1)N1CCC[C@@]2(CCN(c3cccc(-c4ccccc4)c3)C2)C1 | – | 44.7 µM (active) |
| CCOC(=O)c1sc(NC(=O)/C=C/c2ccc(C(C)C)cc2)c(C(=O)OCC)c1C | -21.4% | – |
| N#Cc1ccccc1-n1c(N)c(C(=O)N2CCCC2)sc1=S | – | 50.1 µM (active) |
| CC(C)Cn1c(=O)c2ccccc2n2c(-c3cccc(Cl)c3)nnc12 | 21.6% | – |
| Cc1cccc(CS(=O)(=O)c2ncc(Cl)c(C(=O)Nc3ccc(F)cc3)n2)c1 | – | 50.1 µM (active) |
| CCOc1cc(C(=O)Nc2nnc3n2CCS3)cc(OCC)c1OCC | -8% | – |
| COc1ccccc1N1CCN(C(CNC(=O)C(=O)NCc2ccc(C)cc2)c2cccnc2)CC1 (stereo not drawn) | 1.11% | – |
| COc1cc(OC)c(C2C=C(C(=O)O)Nc3ncnn32)cc1OC (stereo not drawn) | -29.8% | – |
| CCC(C)NC(=O)Cn1c(=O)n(-c2ccc(Cl)cc2)c(=O)c2c3c(sc21)CCCC3 (stereo not drawn) | 7.47% | – |
| CCC(CC)c1nnc(NC(=O)C2CCN(C(=O)c3ccco3)CC2)s1 | – | 89.1 µM (active) |

| Compound | max response, negative = inhibition | Potency |
| --- | --- | --- |
| CCOC(=O)c1c(C)n(S(=O)(=O)c2ccc(C)cc2C)c2ccc(NS(=O)(=O)c3ccc(C)cc3C)cc12 | -7.13% | – |
| Cc1cccc(-c2nc(SCc3ccc(Br)cc3)n3[nH]c(=O)cc3n2)c1 | 11.8% | – |
| O=C(NC(=S)Nc1ccccc1C(=O)O)c1ccc(-c2ccc(Br)cc2)o1 | – | 70.8 µM (active) |
| CC1(C)O[C@@H]2C[C@@H]3[C@H]4C[C@@H](F)C5=CC(=O)C=C[C@]5(C)[C@@]4(F)[C@@H](O)C[C@]3(C)[C@]2(C(=O)CO)O1 | 1.68% | – |
| CCOC(=O)c1c(C)[nH]c(CCC(=O)Nc2ccc(OC)c(OC)c2)c1C | -6.79% | – |
| COC(=O)c1ccc(NC(=O)CSc2n[nH]c(-c3ccccc3)n2)cc1 | 9.27% | – |
| CCc1nnc(SCC(=O)Nc2cc(OC)ccc2OC)nc1CC | 8.11% | – |
| CCOC(OCC)OCC | -7.21% | – |
| O=[N+]([O-])c1ccccc1S(=O)(=O)Nc1cccc2cccnc12 | 0.987% and -18.8% | – |
| CC(C)c1ccc2oc(-c3cc(NC(=O)c4cccs4)ccc3Cl)nc2c1 | 15% | – |
| COc1cc(C(=O)Nc2ccc(OCc3cc(=O)n4ccc(C)cc4n3)cc2)cc(OC)c1OC | 15.3% | – |
| O=C(CSc1nc2ccccc2o1)N/N=C/c1ccccc1C(=O)O | -26.3% | – |
| CCOc1ccc(N(CC)C(=O)c2noc3c2COc2ccc(C)cc2-3)cc1 | 8.55% | – |
| CC/C(O)=N\S(=O)(=O)c1ccc(N=NN(C)C)cc1 | 15.8% | – |
| COc1ccc(CC(=O)Nc2ccc(-c3nc4ccccc4s3)c(C)c2)cc1 | -0.795% | – |
| COc1cc(C(=O)N2CCN(c3ccc(Nc4ccc(C)cc4)nn3)CC2)cc(OC)c1OC | 13.1% | – |
| Cc1ccc(NC(=O)CSc2nc3c([nH]c4ccccc43)c(=O)n2-c2ccccc2)cc1Cl | 5.44% | – |
| COc1ccc(C2CC(=O)Nc3c2c(=O)nc2c(C)cccn32)cc1OC (stereo not drawn) | 12.4% | – |
| COc1ccc(-c2nc(CN3CCC(C(=O)NCc4ccccc4)CC3)c(C)o2)cc1OC | -18.6% | – |
| CCOc1ccc(NC(=O)c2c(NCc3cccc(OC)c3OC)sc3c2CCC3)cc1 | -0.323% | – |
| COC(=O)c1c(C)oc2ccc(N(C(=O)Oc3ccccc3)S(=O)(=O)c3ccccc3)cc12 | 2.55% | – |

Source: PubChem BioAssay AID504847 (National Center for Advancing Translational Sciences (NCATS), 2011)
